From PubChem BioAssay
This is one part of a sample in which hits are shown more often than they occur.
Pf Dd2 inh: Plasmodium falciparum Dd2 growth inhibition; P. falciparum Dd2 growth, SYBR Green, 72 h; Potency, µM (top dose mostly 28.9 µM), inactives show at the highest dose activity, negative = inhibition, actives largely listed as inhibitors; 120,000 compounds, 4.3% hits; active = well fitted inhibition curve with a large enough effect;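 also: plate controls were DMSO vehicle for no effect and reference drug for full effect; nearly all actives have a fitted effect of over 65% in size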
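Readout: SYBR Green fluorescence, 485 nm excitation, 535 nm emission, after ~16 h lysis at 37C. Before that, Dd2-infected red cells (2.5% hematocrit) grew 72 h with compound, 29 uM top final concentration.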
Starred values were filed as active, the others as inactive; ! = not confirmed by another sample; [ ] = remark or other dose. Potency is read from the fitted curve at half-maximal effect.

CCc1ccc(CNC(=O)c2ccc3c(c2)c(C)c(C)n3Cc2ccccc2)cc1 was read as Pf Dd2 inh 24%.
Cc1ccc(C)c(C(=O)NCc2nnc3cc(-c4nc(C)no4)ccn23)c1 was read as Pf Dd2 inh inactive.
For COc1cccc(CC(=O)N2CCC([C@H]3[C@@H](OC)C(=O)N3C(C)C)CC2)c1 the results were Pf Dd2 inh -11%.
Screening O=C(C1CCC1)N1CCOc2ccc(CN3CCc4ccccc4C3)cc2C1 returned Pf Dd2 inh 10µM*.
Cc1ccc(CNc2nc3ccccc3c3nc(-c4cccc(C)c4)nn23)cc1 was read as Pf Dd2 inh 8%.
For NCCc1cccc(CN2CCC(OCc3ccccc3)CC2)c1 the results were Pf Dd2 inh 4.5µM*.
Screening COc1ccc(CN2CCCC(COc3ccccc3C(=O)NC3CC3)C2)c(OC)c1 (stereo not drawn) returned Pf Dd2 inh inactive.
For Cn1cc(-c2cc(-c3ccncc3)c3cncn3c2)cn1 the results were Pf Dd2 inh inactive.
For CC(C)NC(=O)N[C@H]1C[C@H]2C(=O)NC[C@@H](CCC(=O)N3CCCCC3)N2C1 the results were Pf Dd2 inh 8%[44.1 µM].
For COCCOc1ccc2c(n1)CCN(C(=O)Cc1ccccc1)C2 the results were Pf Dd2 inh -22%.
Cc1noc(C)c1CCC(=O)NCc1cccnc1N1CCOCC1 was read as Pf Dd2 inh -5%.
`CCCn1cc(CN2CCC(CO)(Cc3ccccc3Cl)CC2)c(C)n1` gave Pf Dd2 inh inactive.
Screening Cc1cc(-c2cccc(OC(C)C)c2)cnc1-n1cnnc1 returned Pf Dd2 inh -2%.
C=CCCC(CN1CCSCC1)Oc1nc(OC)cc(OC)n1 (stereo not drawn) was read as Pf Dd2 inh -18%.
Cc1ccc(Cn2c(C3CCN(C(=O)c4ccc(C#N)cc4)CC3)n[nH]c2=O)cc1 was read as Pf Dd2 inh inactive.
`O=C(NC1CCCC1)N1CCCN(c2nc3ncccc3o2)CC1` gave Pf Dd2 inh 14%[44.1 µM].
`Cc1ccccc1CNC(=O)C1CCN(C(=O)c2ncn3c2COC(c2ccccc2)C3)CC1` (stereo not drawn) gave Pf Dd2 inh inactive.
CCOCC(=O)N1CCC2(CC1)CN(C1CCC1)CC2COC (stereo not drawn) was read as Pf Dd2 inh inactive.
`COc1ccc(NC(=O)Cn2nc3n(c2=O)CCCCC3)cc1` gave Pf Dd2 inh 34%.
CCC1=Nc2cc(C(=O)NCCC(C)C)ccc2Sc2ccc(Br)cc21 was read as Pf Dd2 inh 13µM*.
`COC[C@H]1CCCN1Cc1nc(C2(O)CCN(Cc3ccc(OC)cc3)CC2)cs1` gave Pf Dd2 inh inactive.
COCC(=O)NC[C@H]1OC[C@@H](NCC(C)(C)C)[C@@H]1O was read as Pf Dd2 inh -9%[44.1 µM].
`Cc1noc(-c2ccccc2Cl)c1C(=O)NCc1ccc(F)cc1F` gave Pf Dd2 inh 10%.
Screening Cn1cc(-c2cc3n(n2)CCC(=O)N3CCCC(=O)Nc2ccc(Cl)cc2)c2ccccc21 returned Pf Dd2 inh 2%.
Cc1sc2nc(CCN)nc(N(C)CCCCN3CCOCC3)c2c1C was read as Pf Dd2 inh inactive.
`COc1ccc(OC)c(CCNC(=O)c2c(C)oc3ncn(C)c(=O)c23)c1` gave Pf Dd2 inh -19%.
For Cc1ccc(-c2nnc(C3CN(C(=O)c4ccn[nH]4)CC34CCOCC4)o2)cc1 (stereo not drawn) the results were Pf Dd2 inh inactive.
Screening CN(CCN1CCCCCC1)C(=O)c1cc(COc2ccccc2)[nH]n1 returned Pf Dd2 inh 7.9µM*.
`O=S(=O)(c1cccnc1)N1CCC(c2nc(C3CC3)no2)C1` (stereo not drawn) gave Pf Dd2 inh 38%.
For COc1ccc(C(=O)N2CCCn3nc(C)c(-c4ccccc4-c4ccccc4)c32)cc1 the results were Pf Dd2 inh 10µM*.
CCOC(=O)c1cc(-c2ccc(C)cc2)n(CC(=O)Nc2cccc(C(C)=O)c2)c1C was read as Pf Dd2 inh inactive.
`COc1ccc(-n2nc(C)c([C@H]3C=C[C@@H](OC(=O)N[C@H](C)c4ccccc4)C3)c2C)cc1` gave Pf Dd2 inh 7.9µM*.
C=CCN1C[C@@]2(C(=O)O)CN(c3nccc4ccccc34)C[C@H]2C1=O was read as Pf Dd2 inh -10%.
Screening CCOC(=O)N1CCN(Cc2nc3cc(NC(=O)c4cccc(C)c4)ccc3n2C(C)C)CC1 returned Pf Dd2 inh 6.3µM*.
Screening CCCNC(=O)N(C1CCOCC1)C1CCN(C(=O)c2ccc(CC)cc2)CC1 returned Pf Dd2 inh -17%.
`CC(C)c1ccc(CN2CC[C@@H]3OCC(=O)N(Cc4ccccc4)[C@H]3CC2)cc1` gave Pf Dd2 inh 10µM*.
O=C1CC(NCc2cc(F)ccc2-n2cccn2)CN1Cc1cccc(F)c1 (stereo not drawn) was read as Pf Dd2 inh -27%.
`COc1ccc(-c2noc([C@@H]3C[C@H](NC(=O)c4ccc(F)cc4)CN3C)n2)cc1` gave Pf Dd2 inh inactive.
CN(C(=O)CN1C(=O)C(c2ccccc2)=NC12CCCC2)c1ccccc1 was read as Pf Dd2 inh inactive.
For CN(C)CCN1CCCN(C(=O)CCc2ccccc2)c2ccccc21 the results were Pf Dd2 inh 7.1µM*.
For CC(C)N1CC2CCC(C1)N2Cc1cccc(Cl)c1 the results were Pf Dd2 inh -5%[44.1 µM].
`COc1ccc(C(=O)N2CCC3(C2)C(=O)N(CCc2ccccc2)c2ccccc23)cc1` (stereo not drawn) gave Pf Dd2 inh 8.9µM*!.
For COCC(=O)NC[C@@H]1C=C(C)[C@H](Cc2nnc(-c3cncn3C)o2)C[C@H]1C(C)C the results were Pf Dd2 inh inactive.
Screening COCCNC(=O)C(NC(=O)c1cccc(OC)c1)C1CCN(C(=O)c2ccc(C)cc2)CC1 (stereo not drawn) returned Pf Dd2 inh inactive.
Screening c1ccc2c(c1)OCC(CCNc1ncncn1)O2 (stereo not drawn) returned Pf Dd2 inh 4%.
Screening COc1ccc(CNC(=O)C[C@@H]2C[C@@H](C(C)C)[C@H](CNC(C)=O)C=C2C)cc1 returned Pf Dd2 inh -8%[44.1 µM].
Screening O=C(Cn1cccc1-c1nc(-c2ccccc2)no1)NCc1ccccc1Cl returned Pf Dd2 inh 10µM*.
`CCc1ccc(NC(=O)CSc2nc(-c3cccc(OC)c3)nc3c2Cc2c(CO)cnc(C)c2O3)cc1` gave Pf Dd2 inh 3.5µM*.
For COC[C@H]1NC(=O)CC[C@H]1C(=O)N1CCN(c2ccccc2F)CC1 the results were Pf Dd2 inh -10%.
For Cc1ccccc1Cn1c(SCc2ccc(C(=O)NC3CCCCC3)cc2)nc2ccncc21 the results were Pf Dd2 inh -17%.
O=C(c1cn(CCOc2ccccc2F)c2ccccc12)C1CCCCC1 was read as Pf Dd2 inh -27%.
`O=C(NC1CCCC1)c1ccc2c(=O)n(Cc3ccccc3)c(SCc3ccccc3)nc2c1` gave Pf Dd2 inh 21%.
For Cc1ccc(-n2c(C)nc3c(cnn3-c3ccccc3)c2=O)cc1 the results were Pf Dd2 inh 14%.
